# Values joined by “and” are separate entries in the source; they are usually repeats but may differ in a detail not shown here. Identical values can stand only once. This is part of a sample that, as a whole, favours compounds with a hit. Of some 83,000 tested, about 20% had one in any assay.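 Values shown are percent growth following 48 h exposure of cells in 96-well plates to a single concentration of compound; below 10 was considered active.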 Active and inactive are the calls of the source.
# Tests used:
# Test in all cases: NCI-60 one-dose screen, 48 h (100 = growth as untreated, 0 = no growth, -100 = all killed)
# Conditions in all cases: 10 µM
# [1] = system: MOLT-4 leukemia
# [2] = system: SR leukemia
# [3] = system: RPMI-8226 leukemia
# [4] = system: OVCAR-5 ovarian
# [5] = system: OVCAR-4 ovarian
# [6] = system: SK-OV-3 ovarian
# [7] = system: IGROV1 ovarian
# [8] = system: OVCAR-3 ovarian
# [9] = system: HS 578T breast
# [10] = system: OVCAR-8 ovarian
SMILES,growth [1],growth [2],growth [3],growth [4],growth [5],growth [6],growth [7],growth [8],growth [9],growth [10]
COc1ccc(/C=C(\C)[N+](=O)[O-])cc1OC,-25% (active),-17.4% (active),-20.2% (active),67.8% (inactive),17.2% (inactive),104% (inactive),-18.5% (active),-76.3% (active),65.7% (inactive),
CC(Cc1ccc2c(c1)OCO2)NN (centres undefined),78.4% (inactive),91.6% (inactive),,100% (inactive),106% (inactive),84.8% (inactive),100% (inactive),112% (inactive),93.3% (inactive),97.7% (inactive)
O=c1[nH]c2ccccc2n1C1CCN(CCCC(c2ccc(F)cc2)c2ccc(F)cc2)CC1,-34% (active) and 15.3% (inactive),-50.8% (active) and -35.4% (active),,38.3% (inactive),55.6% (inactive) and 70.2% (inactive),85.8% (inactive) and 78.4% (inactive),71.3% (inactive) and 55.5% (inactive),-74.2% (active) and 39.5% (inactive),55.2% (inactive) and -34.7% (active),
COc1ccccc1/C=C/[N+](=O)[O-],53.3% (inactive),-11.9% (active),,85.6% (inactive),,113% (inactive),53% (inactive),49.9% (inactive),79% (inactive),63.3% (inactive)
COS(=O)(=O)c1ccccc1,85.4% (inactive),71.1% (inactive),89.9% (inactive),104% (inactive),110% (inactive),101% (inactive),,110% (inactive),110% (inactive),
Cc1cc([N+](=O)[O-])c2ccccc2[n+]1[O-],-24.5% (active),-10.2% (active) and -21.8% (active),,20.9% (inactive) and 13.3% (inactive),84.1% (inactive) and 58.4% (inactive),7.72% (active) and 21.4% (inactive),46.8% (inactive) and 5.5% (active),-32.2% (active) and -41% (active),8.5% (active) and -14.4% (active),9.55% (active) and -40.6% (active)
CCCCCCCC[N+]12CN3CN(CN(C3)C1)C2,120% (inactive),92.7% (inactive),90.1% (inactive),96.5% (inactive),99.2% (inactive),103% (inactive),,97.9% (inactive),92.4% (inactive),
O=S(=O)(F)c1ccc(Cl)cc1,105% (inactive),107% (inactive),,113% (inactive),115% (inactive),104% (inactive),113% (inactive),108% (inactive),,
CC(C)(C)OOC(=O)/C=C\C(=O)OOC(C)(C)C,107% (inactive),93.5% (inactive),,99.3% (inactive),104% (inactive),108% (inactive),,113% (inactive),113% (inactive),97.4% (inactive)
COc1cc(/C=C\[N+](=O)[O-])ccc1O,27% (inactive) and 79.2% (inactive),8.06% (active) and 40% (inactive),,93.6% (inactive) and 105% (inactive),92.6% (inactive) and 113% (inactive),101% (inactive) and 97% (inactive),80.8% (inactive) and 75.4% (inactive),62.4% (inactive) and 71.5% (inactive),106% (inactive) and 94.5% (inactive),
O=[P+](O)c1ccccc1,107% (inactive),102% (inactive),,108% (inactive),114% (inactive),101% (inactive),115% (inactive),109% (inactive),106% (inactive),
NC(Cc1ccccc1)c1ccccc1 (centres undefined),116% (inactive) and 94.2% (inactive),99.9% (inactive) and 93.7% (inactive),,98.5% (inactive) and 96.1% (inactive),103% (inactive) and 112% (inactive),101% (inactive) and 103% (inactive),107% (inactive) and 101% (inactive),112% (inactive) and 118% (inactive),98.9% (inactive) and 119% (inactive),104% (inactive) and 108% (inactive)
C[CH2][Hg][S]c1ccccc1C(=O)O,0.484% (active),-5.7% (active),-17.6% (active),,-36.6% (active),21.1% (inactive),,-100% (active),-1.53% (active),
C[C@@H]1C[C@@H]([C@H](O)CC2CC(=O)NC(=O)C2)C(=O)[C@@H](C)C1,3.71% (active),13.8% (inactive),,8.45% (active),12.8% (inactive),10.9% (inactive),,4.14% (active),7.45% (active),3.4% (active)
CC(=O)Nc1c2sscc-2n(C)c1=O,-58% (active),-27.4% (active),,-60.4% (active),-96.4% (active),-100% (active),-88.4% (active),-100% (active),-57% (active),
CC[C@@]1(O)C[C@H](OC2CC(N(C)C)C(O)C(C)O2)c2c(cc3c(c2O)C(=O)c2c(O)ccc(O)c2C3=O)[C@H]1C(=O)OC (some centres undefined),-19.5% (active),-18.2% (active),,-87% (active),-44.2% (active),-68.9% (active),-68.3% (active),-41.6% (active),,
COc1ccc2c(ccc3oc([N+](=O)[O-])cc32)c1,-19% (active),-9.5% (active),12.1% (inactive),9.85% (active),28.9% (inactive),-12.6% (active),,-13.9% (active),-7.73% (active),
CC(C)c1cc([N+](=O)[O-])cc([N+](=O)[O-])c1O,98.2% (inactive),94.3% (inactive),,107% (inactive),115% (inactive),100% (inactive),111% (inactive),105% (inactive),101% (inactive),104% (inactive)
NC(=O)c1cc([N+](=O)[O-])c(Cl)c([N+](=O)[O-])c1,-13.3% (active),-3.5% (active),-10.4% (active),111% (inactive),71.8% (inactive),104% (inactive),,-41.1% (active),106% (inactive),
Oc1c(I)cc(I)cc1I,98.9% (inactive),101% (inactive),,98.6% (inactive),104% (inactive),109% (inactive),112% (inactive),124% (inactive),119% (inactive),101% (inactive)
COc1cc(/C=C(/C)[N+](=O)[O-])ccc1O,-3.07% (active) and 1.18% (active),-14.7% (active) and -4.36% (active),,83.5% (inactive) and 60.3% (inactive),50.6% (inactive),92.5% (inactive) and 90.2% (inactive),,-76.2% (active) and -89.3% (active),48.5% (inactive) and -8.96% (active),37.5% (inactive) and 27.1% (inactive)
[Cl][Hg][c]1ccc(Cl)s1,-11.5% (active),-17.1% (active),18.5% (inactive),28.2% (inactive),11.2% (inactive),98.2% (inactive),,-78.7% (active),59.1% (inactive),
N#CCc1ccccc1,97.9% (inactive),104% (inactive),,101% (inactive),94.6% (inactive),98.4% (inactive),115% (inactive),111% (inactive),106% (inactive),105% (inactive)
O=[N+]([O-])/C=C/c1ccc([N+](=O)[O-])cc1,47% (inactive) and 47.8% (inactive),3.64% (active) and 20.5% (inactive),,71.7% (inactive) and 125% (inactive),85.6% (inactive) and 86.6% (inactive),92.6% (inactive) and 110% (inactive),,-98.4% (active) and 36.6% (inactive),-2.35% (active) and 93.8% (inactive),28% (inactive) and 92% (inactive)
COc1cc([N+](=O)[O-])c2ncccc2c1[N+](=O)[O-],26% (inactive),25.7% (inactive),,124% (inactive),47.5% (inactive),91.5% (inactive),23.1% (inactive),58.1% (inactive),79.4% (inactive),69.8% (inactive)
COC1CC2C=C(C)/C=C/C=C/C(=O)NC(c3ccccc3)C/C=C/CCC(O)CC(=O)C2=C1O (centres undefined),-59.5% (active),2.86% (active),,-95.6% (active),-78.4% (active),-91.4% (active),-90.2% (active),-83.9% (active),-51.4% (active),
COc1ccccc1[As]=[As]c1ccccc1OC (centres undefined),-9.7% (active),-2.26% (active),-15.1% (active),-93.2% (active),-85.1% (active),-99.7% (active),,-93.3% (active),-11.6% (active),
Cc1ccc(C(=O)C2C(c3ccccc3)N2C2CCCCC2)cc1 (centres undefined),94.9% (inactive) and 93.3% (inactive),94.4% (inactive) and 97.4% (inactive),,97.4% (inactive) and 95.9% (inactive),98.4% (inactive) and 87.2% (inactive),102% (inactive) and 96.2% (inactive),119% (inactive) and 92.4% (inactive),114% (inactive) and 108% (inactive),102% (inactive) and 97.1% (inactive),
